Assay results from PubChem BioAssay (Tox21).
Inconclusive results are not listed. The source made the active and inactive calls. Unless noted, calls come from the whole dose curve; as a rule, active = well fitted curve in the direction sought with a large enough effect in the repeat runs; inconclusive = weak or mixed curves; inactive = flat fitted curve, though single readings scatter.

Tests used:
[1] = qHTS assay to test for compound auto fluorescence at 535 nm (green) in HEK293 cells (AID 720680)
[2] = qHTS assay to test for compound auto fluorescence at 460 nm (blue) in HEK293 cell free culture (AID 720681)
Outline: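 Test compounds were pinned into cell-free culture medium (DMEM with 10% FBS) and fluorescence was read directly at Ex/Em 405/460 nm. Signals were expressed as fluorescence equivalents of triamterene, with DMSO vehicle as control.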

[3] = qHTS assay to test for compound auto fluorescence at 535 nm (green) in HEK293 cell free culture (AID 720682)
Outline: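 Each library compound, or DMSO control, is added by pintool to medium alone, comprising DMEM and 10% FBS. Emission at 535 nm following 485 nm excitation is quantified against fluorescein.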

[4] = qHTS assay to test for compound auto fluorescence at 590 nm (red) in HEK293 cell free culture (AID 720683)
Outline: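 Tox21 10K library compounds were pinned into cell-free DMEM with 10% FBS and fluorescence was read at excitation 540 nm. Activity is expressed as Rose Bengal sodium equivalency.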

[5] = qHTS assay to test for compound auto fluorescence at 590 nm (red) in HepG2 cell free culture (AID 720684)
Outline: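 Readout: intrinsic compound fluorescence at 590 nm emission after 540 nm excitation, scaled to Rose Bengal sodium. Matrix was cell-free MEM with 10% FBS; DMSO vehicle wells served as control.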

[6] = qHTS assay to test for compound auto fluorescence at 460 nm (blue) in HepG2 cell free culture (AID 720685)
Outline: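 Cell-free plates of MEM plus 10% FBS received 23 nL compound or DMSO vehicle; blue-channel (405/460 nm) intensity scored against triamterene as reference fluorophore.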

[7] = qHTS assay to test for compound auto fluorescence at 535 nm (green) in HepG2 cell free culture (AID 720686)
[8] = qHTS assay to test for compound auto fluorescence at 460 nm (blue) in HepG2 cells (AID 720687)
Outline: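 Cells (2,000/well in MEM with 10% FBS) attached overnight at 37 C, then were exposed to compound or DMSO for 1 hr at 37 C, 5% CO2. Fluorescence read at Ex/Em 405/460 nm, expressed as triamterene-equivalent signal.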

[9] = target: Glucocorticoid receptor (Homo sapiens) (UniProt P04150); test: qHTS assay to identify small molecule agonists of the glucocorticoid receptor (GR) signaling pathway (AID 720691; active = well fitted activation curve with a large enough effect in the signal ratio in the repeat runs, not every such curve was filed as active; the % refers to the signal ratio)
Outline: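 Agonist-mode qHTS in HeLa cells stably expressing a glucocorticoid-response-element beta-lactamase reporter. Fluorescence intensity read with FRET substrate (2 h, room temperature) after 18 h compound treatment at 37 C.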

[10] = target: Glucocorticoid receptor (Homo sapiens) (UniProt P04150); test: qHTS assay to identify small molecule antagonists of the glucocorticoid receptor (GR) signaling pathway (AID 720692; active = well fitted inhibition curve with a large enough effect in the signal ratio in the repeat runs, not every such curve was filed as active; the % refers to the signal ratio)
Outline: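 Inhibition of dexamethasone-driven (5 nM final) beta-lactamase expression was measured in GRE-reporter HeLa cells over 18 h at 37C. Fluorescence was read after 2 h with the B/G FRET substrate at room temperature.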
% is set by controls: 0 for no effect and ±100 for the full control effect.

Glucocorticoid receptor (Homo sapiens), sequence (P04150 whole entry, looked up): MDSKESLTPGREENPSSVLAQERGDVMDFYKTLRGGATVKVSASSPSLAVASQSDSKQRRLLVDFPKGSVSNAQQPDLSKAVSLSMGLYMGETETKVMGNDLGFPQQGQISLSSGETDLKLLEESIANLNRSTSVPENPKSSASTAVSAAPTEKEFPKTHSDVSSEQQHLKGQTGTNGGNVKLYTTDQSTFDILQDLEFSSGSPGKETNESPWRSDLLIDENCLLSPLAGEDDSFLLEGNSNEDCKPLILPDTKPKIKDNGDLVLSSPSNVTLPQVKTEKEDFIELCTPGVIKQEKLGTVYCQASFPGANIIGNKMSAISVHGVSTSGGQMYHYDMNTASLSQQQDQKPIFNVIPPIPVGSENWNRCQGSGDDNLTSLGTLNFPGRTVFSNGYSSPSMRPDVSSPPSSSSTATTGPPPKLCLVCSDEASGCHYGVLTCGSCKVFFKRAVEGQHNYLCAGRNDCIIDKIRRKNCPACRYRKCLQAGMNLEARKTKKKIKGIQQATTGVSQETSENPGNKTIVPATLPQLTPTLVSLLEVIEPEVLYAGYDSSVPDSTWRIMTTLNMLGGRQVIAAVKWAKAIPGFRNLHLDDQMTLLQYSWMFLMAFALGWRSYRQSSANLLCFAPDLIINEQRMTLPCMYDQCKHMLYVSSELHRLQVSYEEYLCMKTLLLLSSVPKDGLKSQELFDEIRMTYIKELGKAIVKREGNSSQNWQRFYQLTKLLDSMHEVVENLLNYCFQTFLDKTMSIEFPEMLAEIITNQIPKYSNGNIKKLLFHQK

CC12CC3CC(C)(C1)CC(N)(C3)C2
inactive: outcome [1] | Potency [2] | outcome [3] | outcome [4] | outcome [5] | Potency [6] | outcome [7] | Potency [8] | Potency [9] | Potency [10]

O=C(O)CNC(=O)c1ccccc1I
inactive: outcome [1] | Potency [2] | outcome [3] | outcome [4] | outcome [5] | Potency [6] | outcome [7] | Potency [8] | Potency [9] | Potency [10]

COC(=O)CC(C(C)=O)C(=O)OC (stereo not given)
inactive: outcome [1] | Potency [2] | outcome [3] | outcome [4] | outcome [5] | Potency [6] | outcome [7] | Potency [8] | Potency [9] | Potency [10]

CS(=O)(=O)c1ccc([C@@H](C[C@H]2CCC(=O)C2)C(=O)Nc2cnccn2)cc1Cl
inactive: outcome [1] | Potency [2] | outcome [3] | outcome [4] | outcome [5] | Potency [6] | outcome [7] | Potency [8] | Potency [9] | Potency [10]

O=C1OC[C@H](Cc2cccc(O)c2)[C@H]1Cc1cccc(O)c1
inactive: outcome [1] | Potency [2] | outcome [3] | outcome [4] | outcome [5] | Potency [6] | outcome [7] | Potency [8] | Potency [9] | Potency [10]

CCOC(=O)c1ccc(NC(=O)CN2CCCCC2)cc1
inactive: outcome [1] | Potency [2] | outcome [3] | outcome [4] | outcome [5] | Potency [6] | outcome [7] | Potency [8] | Potency [9] | Potency [10]

Cc1ccccc1S(N)(=O)=O
inactive: outcome [1] | Potency [2] | outcome [3] | outcome [4] | outcome [5] | Potency [6] | outcome [7] | Potency [8] | Potency [9] | Potency [10]

Cc1cccc(C)c1NC(=O)c1cc(S(N)(=O)=O)c(Cl)cc1O
inactive: outcome [1] | Potency [2] | outcome [3] | outcome [4] | outcome [5] | Potency [6] | outcome [7] | Potency [8] | Potency [9] | Potency [10]

COc1ccc(-n2nc(C(F)F)cc2-c2ccc(S(C)=O)cc2)cc1 (stereo not given)
inactive: outcome [1] | Potency [2] | outcome [3] | outcome [4] | outcome [5] | Potency [6] | outcome [7] | Potency [8] | Potency [9] | Potency [10]

CNc1c2c(nn1C)CCCC2
inactive: outcome [1] | Potency [2] | outcome [3] | outcome [4] | outcome [5] | Potency [6] | outcome [7] | Potency [8] | Potency [9] | Potency [10]

CC(C)C(=O)OCCOc1ccccc1
inactive: outcome [1] | Potency [2] | outcome [3] | outcome [4] | outcome [5] | Potency [6] | outcome [7] | Potency [8] | Potency [9] | Potency [10]

C=CC(=O)O
inactive: outcome [1] | Potency [2] | outcome [3] | outcome [4] | outcome [5] | Potency [6] | outcome [7] | Potency [8] | Potency [9] | Potency [10]

Cc1cn([C@H]2C[C@H](F)[C@@H](CO)O2)c(=O)[nH]c1=O
inactive: outcome [1] | Potency [2] | outcome [3] | outcome [4] | outcome [5] | Potency [6] | outcome [7] | Potency [8] | Potency [9] | Potency [10]

CC[C@H]1OC(=O)[C@H](C)[C@@H](O[C@H]2C[C@@](C)(OC)[C@@H](O)[C@H](C)O2)[C@H](C)[C@@H](O[C@@H]2O[C@H](C)C[C@H](N(C)C)[C@H]2O)[C@](C)(O)C[C@@H](C)/C(=N\OCOCCOC)[C@H](C)[C@@H](O)[C@]1(C)O
inactive: outcome [1] | Potency [2] | outcome [3] | outcome [4] | outcome [5] | Potency [6] | outcome [7] | Potency [8] | Potency [9] | Potency [10]

CC(=O)NNC(C)=O
inactive: outcome [1] | Potency [2] | outcome [3] | outcome [4] | outcome [5] | Potency [6] | outcome [7] | Potency [8] | Potency [9] | Potency [10]

C=CC(=O)NC(C)C
inactive: outcome [1] | Potency [2] | outcome [3] | outcome [4] | outcome [5] | Potency [6] | outcome [7] | Potency [8] | Potency [9] | Potency [10]

CCO[Si](C)(CCCOCC1CO1)OCC (stereo not given)
inactive: outcome [1] | Potency [2] | outcome [3] | outcome [4] | outcome [5] | Potency [6] | outcome [7] | Potency [8] | Potency [9] | Potency [10]

Nc1ccc(F)cc1
inactive: outcome [1] | Potency [2] | outcome [3] | outcome [4] | outcome [5] | Potency [6] | outcome [7] | Potency [8] | Potency [9] | Potency [10]

CC1CCCC(=O)C1=O (stereo not given)
inactive: outcome [1] | Potency [2] | outcome [3] | outcome [4] | outcome [5] | Potency [6] | outcome [7] | Potency [8] | Potency [9] | Potency [10]

Cc1cccc2sc(N)nc12
inactive: outcome [1] | Potency [2] | outcome [3] | outcome [4] | outcome [5] | Potency [6] | outcome [7] | Potency [8] | Potency [9] | Potency [10]

CCCCCCCCCCCCCCN(C)C
inactive: fluorescence, % of fluorescein [1] 0.0258% [at 18.6 µM] | fluorescence, % of fluorescent control [2] 0.0125% [at 18.6 µM] | activity change [3] -0.0109% [at 18.6 µM] | fluorescence, % of fluorescent control [4] -0.0109% [at 18.6 µM] | fluorescence, % of Rose Bengal [5] -0.054% [at 18.6 µM] | fluorescence, % of fluorescent control [6] -0.025% [at 18.6 µM] | fluorescence, % of fluorescein control [7] -0.0531% [at 18.6 µM] | fluorescence, % of fluorescent control [8] -0.0432% [at 18.6 µM] | Potency [9] | Potency [10]
